# Measured values published in the supplement of paper PMC3616981.
# Compound: CC(C)c1cccc(C(C)C)c1N1C(=O)c2ccc(O)cc2C1=O
# Experiment: reporter fold induction vs vehicle; higher = higher reporter activity
# Protocol: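 Attagene multiplexed transcription-factor reporter assay (48 cis response elements and 25 trans nuclear-receptor constructs) treated with 5HPP-33 at 8 concentrations (0.091–200 µM). The response is fold induction of reporter activity relative to vehicle control. Cell line and time not stated in the paper; tested in ToxCast Phase II for this study.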
Target,reporter fold induction (0.091 µM),reporter fold induction (0.274 µM),reporter fold induction (0.823 µM),reporter fold induction (2.469 µM),reporter fold induction (7.407 µM),reporter fold induction (22.22 µM),reporter fold induction (66.67 µM),reporter fold induction (200 µM)
RXRa_TRANS,0.986,0.983,1.1,0.957,1.09,1.31,1.31,1.84
Ahr_CIS,0.965,0.977,0.949,1.01,1.06,1,2.27,1.09
PPARa_TRANS,1.19,1.13,0.988,0.988,0.912,0.775,0.936,0.812
E_Box_CIS,1.04,0.955,1.02,0.967,1.11,0.945,1.06,0.895
TA_CIS,1.06,1,1.04,0.923,0.983,1.08,1.39,1.22
